From the supplement of paper PMC7411640
Where a name gives a salt, the structure may show the parent alone.

Tested on: MDA-MB-468
Assay: phospho-S6 immunofluorescence (DAPI-normalised), per-plate z-score; higher = higher phospho-S6 signal (less pathway suppression)
Conditions: 24 h
Method: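 GPCR-targeted compound library (MedChemExpress HY-L006) tested on MDA-MB-468 PTEN-null TNBC cells in 384-well plates at 0.1, 1 or 10 uM, combined with vehicle, GDC0941 450 nM or lapatinib 1 uM, for 24 h. Phospho-S6 (S240/244) immunofluorescence normalised to DAPI and expressed as a per-plate z-score; values are the mean of biological triplicates.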

Row | Compound | phospho-S6 immunofluorescence (z-score) (co-treatment: GDC0941 450 nM) | phospho-S6 immunofluorescence (z-score) (co-treatment: lapatinib 1 uM) | phospho-S6 immunofluorescence (z-score) (co-treatment: vehicle)
1 | CC[N+](C)(CC)CCOC(=O)C(O)(c1ccccc1)c1ccccc1 [Methylbenactyzium Bromide] (compound 10 µM) | -0.26 | -0.59 | -0.57
2 | Cc1ccc2c(c1)[C@]13CCCC[C@@H]1[C@H](C2)N(C)CC3 [Dimemorfan (phosphate)] (compound 10 µM) | 0.3 | 0.09 | 0.76
3 | CN1[C@@H]2CC[C@H]1C[C@@H](OC(=O)[C@H](CO)c1ccccc1)C2 [L-Hyoscyamine] (compound 10 µM) | 0.17 | 0.67 | 0.91
4 | CO[C@]12C[C@@H](COC(=O)c3cncc(Br)c3)CN(C)[C@@H]1Cc1cn(C)c3cccc2c13 [Nicergoline] (compound 10 µM) | 0.57 | -0.56 | -0.38
5 | CN1[C@@H]2CC(O)C[C@H]1[C@@H]1O[C@@H]12 (some centres undefined) [Scopine (hydrochloride)] (compound 10 µM) | 1.05 | 0.28 | -1.09
6 | NCCc1cc(O)c(O)cc1O [Oxidopamine (hydrobromide)] (compound 10 µM) | 0.33 | 2.77 | 2.94
7 | NCC(O)c1ccc(O)cc1 (centres undefined) [Octopamine (hydrochloride)] (compound 10 µM) | 0.26 | 0.86 | 1.09
8 | COC(=O)C1=CCCN(C)C1 [Arecoline (hydrobromide)] (compound 10 µM) | 0.22 | 0.44 | 0.56
9 | Oc1ccc2c3c1O[C@H]1c4[nH]c5ccccc5c4C[C@@]4(O)[C@@H](C2)N(CC2CC2)CC[C@]314 [Naltrindole (hydrochloride)] (compound 10 µM) | -1.12 | -5.41 | -1.21
10 | N[C@]1(C(=O)O)CC[C@H](C(=O)O)C1 [trans-ACPD] (compound 10 µM) | 0.3 | 0.1 | -0.68
11 | O=c1[nH]c2ccccc2n1CCCN1CCC(n2c(=O)[nH]c3cc(Cl)ccc32)CC1 [Domperidone] (compound 10 µM) | 0.19 | 0.25 | 1.62
12 | CCN(CC)C(=O)c1ccc(C2=CC3(CCNCC3)Oc3cccc(O)c32)cc1 (compound 10 µM) | 0.32 | -0.78 | 0.88
13 | O=C1CC[C@@]2(O)[C@H]3Cc4ccc(O)c5c4[C@@]2(CCN3CC2CC2)[C@H]1O5 [Naltrexone (Hydrochloride)] (compound 10 µM) | 0.88 | 0.25 | 1.41
